High-throughput results from PubChem BioAssay.
Compounds with a hit are over-represented: about 21% of the library has one in this group of screens.
SARS PLpro yeast: SARS-CoV PLP inhibition in yeast; S. cerevisiae expressing SARS-CoV PLpro, growth rescue; Potency, µM (highest dose often 32.9 µM), for inactives: top-dose activity, positive = growth rescue, usual class: activators; 330,000 compounds, 0.19% hits; further: potency means the concentration at half of the fitted maximal effect; 0% is about no effect; nearly all actives have a fitted effect of over 55% in size
Shiga inhibitor: Shiga toxin inhibition; Vero cells, Shiga toxin protein synthesis inhibition reporter; inhibition, % at 38.7 µM; 290,000 compounds, 9.2% hits; AID 2315; in the data active means inhibition mostly above about 28%, no sharp cut-off; inactive means mostly below about 43%; further: 0% is about no effect
Pf growth 48h: P. falciparum growth inhibition at 48 hours (one generation); Potency, µM (titrated, usually from 28.7 µM), inactives show at the highest dose activity change, negative = inhibition, usual class: inhibitors; 310,000 compounds, 5.9% hits; P. falciparum luciferase growth in erythrocytes, 48 h; active means well fitted inhibition curve with a large enough effect; inconclusive means small, poorly fitted or top-dose-only effect, or another doubt; inactive means no such curve, though single readings can be large or run the other way; further: potency means the concentration at half of the fitted maximal effect; on the % scale 0 is the no-effect control and ±100 the full control effect
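A one-generation exposure of luciferase-tagged malaria parasites in RPMI 1640/Albumax erythrocyte culture, 37 C and 5% CO2. Inhibition is inferred from decreased luminescence after adding detection reagent.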
NS1 inh: inhibitors of influenza NS1 protein function | Potency, µM (titrated, usually from 46.1 µM), without a hit: at the highest dose activity, positive = more growth | 270,000 compounds, 0.4% hits; further: potency means the concentration at half of the fitted maximal effect; actives are rising curves; nearly all actives have a fitted effect of over 50% in size
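Recovery from NS1-induced slow growth read by OD600 in budding yeast switched to galactose assay medium (pH 6.0, -URA) at 1:100 dilution. Compound 23 nl per well; the matching strain lacking NS1 serves as control.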
CHX counter: counter-screen for Shiga toxin inhibitors: cycloheximide protein synthesis inhibition. cell reporter, cycloheximide protein synthesis inhibition counterscreen. max response, %. 300,000 compounds, 12% hits; in the data active means max response mostly above about 13%, no sharp cut-off; inactive means mostly below about 14%; further: read at 38.3 µM for the half of the compounds with a filed dose; 0% is about no effect
Pf growth 96h: inhibits malaria parasite growth, 96 h; AID 504834; Potency, µM (highest dose often 28.7 µM), for the others: top-dose activity change, negative = inhibition, actives largely listed as inhibitors; P. falciparum luciferase reporter growth, 96 h; 320,000 compounds, 6.9% hits; active means well fitted inhibition curve with a large enough effect; inconclusive means small, poorly fitted or top-dose-only effect, or another doubt; inactive means no such curve, though single readings can be large or run the other way; further: potency means the concentration at half of the fitted maximal effect; on the % scale 0 is the no-effect control and ±100 the full control effect
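Compounds incubated with erythrocytes infected by luciferase-expressing P. falciparum (2% hematocrit, 0.05% parasitemia final) for 96 hours, 37 C in 5% CO2. Growth inhibition scored as decreased luciferase luminescence.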
* = called active by the depositor; ? = inconclusive; · = no result given; [ ] = another dose, or the depositor's remark. Unless noted, the call rests on the fitted dose curve.

SMILES | SARS PLpro yeast | Shiga inhibitor | Pf growth 48h | NS1 inh | CHX counter | Pf growth 96h
CCOC(=O)c1ccc(NC(=O)CSc2nnnn2C2CCCCC2)cc1 | 29% | 2 | 7% | 0%[9.22 µM] | 1 | 294%
CSc1ccc(/C=N\Nc2nncn2N)cc1 | -7% | 76* | -12% | -50% | 28* | 36%
CC(/C=N/n1cnnc1)=C\c1ccco1 | 7% | -5 | ? | 0% | 0 | 2%
Cc1ccc(OCCCN(C)C)c(Br)c1 | 8% | -30 | 34% | -6% | -6 | -23%
O=C1N/C(=C/c2ccsc2)C(=O)N1c1ccccc1 | -1% | 47* | 79% | -1% | 26* | ?
COc1cccc(OCc2cc(C(=O)NCC3CCCCC3)no2)c1 | -10% | 38* | 20% | -10% | 35* | 12µM*
O=C(c1ccc(S(=O)(=O)N2CCCCC2)cc1)N1CCN(Cc2ccc3c(c2)OCO3)CC1 | 2% | 23 | ? | -23% | -4 | ?
CC(=O)Nc1ccc(S(=O)(=O)Nc2ccc(Nc3ccccc3)cc2)cc1 | 1% | 2 | -7% | 3% | -5 | ?
COc1ccccc1CC1(C)NC(=O)N(CC(=O)N2CC(C)OC(C)C2)C1=O (stereo not drawn) | 15% | -7 | 6% | 5% | 10 | 0.52µM*
CCCNC(=O)CCC(=O)Nc1ncc(-c2ccc(C)cc2)n1C | 1% | 33* | 45% | -15% | 25* | 8%
O=C(O)c1ccc(N/N=C/c2cc3cc4c(cc3nc2Cl)OCCO4)cc1 | 1% | -2 | -4% | -3% | 12* | 0%
O=C(CNC(=S)N(Cc1ccccc1Cl)C1CCCC1)NCCCN1CCOCC1 | 1% | -4 | 10µM* | · | 13 | -18%
Cc1ccc2c(c1)c(N=Nc1cccc(C(=O)O)c1)c(O)n2C | 4% | 60* | 37% | · | 16* | ?
O=c1[nH]n(Cc2ccccc2)c(=O)c2ccccc12 | -3% | 4 | 46% | -31% | 26* | 100%
O=C(CSc1nnc2ccccn12)NC(=O)NC1CCCC1 | 3% | -5 | -2% | 5% | 9 | ?
Cc1ccc(-c2ccc(C3C(C#N)=C(N)Oc4n[nH]c(C)c43)o2)cc1 (stereo not drawn) | -29% | 50* | ? | -53% | 32* | -20%
O=C(COC(=O)c1ccc(Cl)c(S(=O)(=O)N2CCN(c3ccc(F)cc3)CC2)c1)Nc1cccc(Cl)c1 | 2% | 12 | -13% | 8% | -3 | ?
O=C(O)CSc1n[nH]c(=O)[nH]c1=O | · | · | · | -2% | · | ·
CCCNC(=O)N1CCN(C(c2ccccc2)c2ccccc2)CC1 | -2% | -25 | ? | -8% | 2 | 303%
CC(C)c1ccc(/C=C2\SC(=O)N(CC(=O)NCCCn3ccnc3)C2=O)cc1 | -4% | 69* | 134% | 5% | 39* | 138%
Cc1ccccc1-n1c(-c2csc(C)c2C)n[nH]c1=S | 23% | 46* | 10% | 15% | 17* | 4%
O=C(NCC1CC1)c1ccc(Nc2nc3ccc(Br)cc3[nH]2)cc1 | -1% | -38 | ? | 4% | -2 | 12µM*
NC(=S)NCCCC(N)C(=O)O (stereo not drawn) | · | · | · | -10% | · | ·
COc1ccc(-n2nc3c(c2NC(=O)c2ccccc2S(=O)(=O)C(F)F)CS(=O)(=O)C3)cc1 | -2% | 17 | -12% | 4% | -2 | ?
